Values without a mark were called inactive. Records with an inconclusive call do not appear. Calls of active or inactive are those of the source. Unless noted, the call rests on the fitted dose curve; in most records, active means well fitted curve in the direction sought with a large enough effect in the repeat runs; inconclusive means weak or mixed curves; inactive means no such curve, though single readings can be large; an effect the other way counts as inactive or inconclusive.

Assay [1] deals with Estrogen receptor beta (Homo sapiens) (UniProt Q92731). Nature of the assay: qHTS assay to identify small molecule agonists of the estrogen receptor beta (ER-beta) signaling pathway (AID 1259377; active means well fitted activation curve with a large enough effect in the signal ratio in the repeat runs, not every such curve was filed as active; the % refers to the signal ratio; further: potency means the concentration at half of the fitted maximal effect). A digest of the protocol: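 ER-beta-UAS-bla HEK293T cells in medium with 2% charcoal-stripped FBS were exposed to compounds for 16 h at 37C. Beta-lactamase reporter activity was read as fluorescence after 2 h with LiveBLAzer B/G FRET substrate at room temperature.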
(qHTS replaces the single test concentration by a dilution series.)

Assay [2] is described as follows: qHTS assay to identify small molecule agonists of the androgen receptor (AR) signaling pathway in the presence of an antagonist - cell viability counter screen (AID 1259379).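 Further: MDA-kb2 human breast cancer cells carrying an MMTV luciferase reporter; series mostly up to about 92 µM; nearly all actives have a fitted effect of over 25% in size.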 Summed up: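 Viability counter screen: CellTiter-Fluor fluorescence, measured in the same wells as the luciferase read-out. MDA-kb2 cells, 3,000/well, with nilutamide at 3.0uM final and compounds at 15 concentrations, 16 hr at 37C, 0% CO2.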

Assay [3] is described as follows: qHTS assay to identify small molecule agonists of the estrogen receptor beta (ER-beta) signaling pathway - cell viability counter screen (AID 1259380). Further: nearly all actives have a fitted effect of over 30% in size. A digest of the protocol: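 Luminescence read-out (CellTiter-Glo, 30 min, room temp) taken in the same wells as the beta-lactamase reporter assay; ER-beta-UAS-bla HEK293T cells exposed to DMSO-dissolved compounds for 16 hr at 37C in 2% charcoal-stripped FBS medium.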

Assay [4] is described as follows: qHTS assay to identify small molecule antagonists of the estrogen receptor beta (ER-beta) signaling pathway - cell viability counter screen (AID 1259382). Further: series mostly up to about 92 µM; nearly all actives have a fitted effect of over 55% in size. Summed up: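 Luminescent ATP read-out (CellTiter-Glo, 30 min, RT) taken in the same wells as the bla reporter assay. HEK293T ER-beta-UAS-bla cells in 2% charcoal-stripped FBS were exposed to compounds with 1nM E2 for 16 hr at 37C.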

Assay [5] concerns the target Estrogen receptor (Homo sapiens) (UniProt P03372). Kind of assay: qHTS assay to identify small molecule agonists of the estrogen receptor alpha (ER-alpha) signaling pathway in the presence of an antagonist (AID 1259383; calls by dose curve; further: top concentration of the series differs between compounds; nearly all actives have a fitted effect of over 15% in size). Summed up:
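Luciferase luminescence (ONE-Glo, 30min at room temperature) measured in VM7Luc4E2 cells after 22hr compound exposure at 15 concentrations, with 10.0nM ICI-182,780 final present; cells express endogenous ER-alpha and carry four EREs upstream of luciferase.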

Assay [6] can be described thus: qHTS assay to identify small molecule agonists or antagonists of the thyroid stimulating hormone receptor (TSHR) signaling pathway - wild type cell line counter screen (AID 1259384; calls by dose curve). Summed up:
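Wild-type Hek293 cells, 800/well, 18 h at 37C, then compound with Ro20-1724 for 30 min RT. cAMP by HTRF (cAMP-d2/anti-cAMP cryptate), 1 h RT, fluorescence read. 15 concentrations, triplicates.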

Assay [7] has as its target Thyrotropin receptor (Homo sapiens) (UniProt P16473). Nature of the assay: qHTS assay to identify small molecule antagonists of the thyroid stimulating hormone receptor (TSHR) signaling pathway (AID 1259385; calls by dose curve; further: nearly all actives have a fitted effect of over 20% in size). Summed up: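 TSHR-HEK293 cells (800/well) plated 18 h, then compounds with Ro20-1724 and TSH at 1.5 ng/mL final, 30 min at room temperature. cAMP quantified by HTRF (cAMP-d2/anti-cAMP-cryptate, 1 h); 15 concentrations in triplicate.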

Assay [8] concerns the target Progesterone receptor (Homo sapiens) (UniProt P06401). Kind of assay: qHTS assay to identify small molecule agonists of the progesterone receptor (PR) signaling pathway (AID 1346784; calls by dose curve; further: nearly all actives have a fitted effect of over 30% in size). Summed up: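 PR-UAS-bla HEK 293T cells (beta-lactamase reporter under UAS) in 2% charcoal-stripped FBS, dosed with 23 nL compound after 6 hr, incubated 16hr at 37C. LiveBLAzer B/G FRET substrate added, fluorescence read after 2 hours.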

The nature of assay [9]: qHTS assay to identify small molecule antagonists of the progesterone receptor (PR) signaling pathway - cell viability counter screen (AID 1346798). Further: series mostly up to about 92 µM; nearly all actives have a fitted effect of over 50% in size. Summed up: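 PR-UAS-bla HEK293T cells, 3,000/well in 2% charcoal-stripped FBS medium, dosed with compounds plus R5020 agonist and incubated 16 h at 37C. Viability then measured in the same wells by CellTiter-Glo luminescence after 30 min at RT.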

Assay [10] in a line: qHTS assay to identify small molecule agonists of the progesterone receptor (PR) signaling pathway - cell viability counter screen (AID 1346799; calls by dose curve; further: nearly all actives have a fitted effect of over 45% in size). A digest of the protocol: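 Counter screen in the PR-UAS-bla HEK293T wells (2% charcoal-stripped FBS, 16 h compound exposure at 37 C) after the bla read. CellTiter-Glo added, 30 min at room temperature, luminescence read as cell viability.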

The nature of assay [11]: qHTS assay to identify small molecule antagonists of the TGF-beta/Smad signaling pathway - cell viability counter screen (AID 1346824). Further: nearly all actives have a fitted effect of over 50% in size. Summed up: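 SBE-bla HEK 293T cells, incubated overnight, then compound plus 0.25 ng/mL TGF-beta1 (stock added) for 5 hr at 37 C. Viability was read in the same wells by CellTiter-Glo luminescence after 30 min at room temperature.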
A short description of assay [12]: qHTS assay to identify small molecule agonists of the TGF-beta/Smad signaling pathway - cell viability counter screen (AID 1346829). Further: top concentration of the series differs between compounds; nearly all actives have a fitted effect of over 45% in size. A digest of the protocol: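 Same-well cytotoxicity: CellTiter-Glo added after the 2 hr room-temperature beta-lactamase substrate step, luminescence measured 30 min later; cells had 5 hr of compound at 37 C.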
The nature of assay [13]: qHTS assay to identify small molecule agonists of the TGF-beta/Smad signaling pathway (AID 1346859; active means well fitted activation curve with a large enough effect in the signal ratio in the repeat runs, not every such curve was filed as active; the % refers to the signal ratio; further: series mostly up to about 77 µM). Summed up:
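SBE-bla HEK293T cells plated overnight, then compound exposure for 5 h at 37 C. Beta-lactamase reporter read with LiveBLAzer B/G FRET substrate after 2 h at room temperature, fluorescence at 405 nm excitation, 460/530 nm emission.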

The target of assay [14] is Thyrotropin-releasing hormone receptor (Homo sapiens) (UniProt P34981). Nature of the assay: qHTS assay to identify small molecule antagonists of the thyrotropin-releasing hormone receptor (TRHR) signaling pathway (AID 1346877; active means well fitted inhibition curve with a large enough effect in the repeat runs, not every such curve was filed as active; further: series mostly up to about 51 µM). A digest of the protocol: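 HEK293/TRHR cells, 18 h, 37 °C; Ca2+ dye 2 h; cpd 5 min RT; TRH 1 nM final; fluorescence read 3 min, 1 s intervals; 15 concs, triplicate.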

Assay [15] shares this target. Nature of the assay: qHTS assay to identify small molecule agonists of the thyrotropin-releasing hormone receptor (TRHR) signaling pathway (AID 1346891; calls by dose curve; further: series mostly up to about 58 µM). A digest of the protocol:
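HEK293 cells expressing TRHR plated 18 h at 37 C/5% CO2, calcium dye-loaded 2 h at 37 C, then compound added (agonist mode); kinetic calcium fluorescence read 3 min at 1 s intervals; 15 concentrations in triplicate.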

Assay [16] can be described thus: Human pregnane X receptor (PXR) small molecule agonists, qHTS cell viability counter screen (AID 1346977). Further: nearly all actives have a fitted effect of over 50% in size. Summed up: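 PXR-Luc HepG2 cells (2,000/well, 5% charcoal-stripped FBS) preincubated 5 hr, then exposed to compounds 24 hr at 37 C. Viability read in the same wells by CellTiter-Fluor fluorescence, reagent added at 23 hr, 1 hr incubation.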
Assay [17] can be described thus: qHTS assay to identify small molecule agonists of the estrogen receptor alpha (ER-alpha) signaling pathway in the presence of an antagonist - cell viability counter screen (AID 1259386).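 Further: series mostly up to about 92 µM; cells exposed to compounds for 22 h at 37 °C before the viability read; nearly all actives have a fitted effect of over 30% in size.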 A digest of the protocol:
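Read-out: CellTiter-Fluor fluorescence after 1hr reagent incubation, measured in the same wells as the luciferase readout. VM7Luc4E2 cells were exposed to 15 compound concentrations with 10.0nM ICI-182,780 for 22hr at 37C.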

Assay [18] concerns the target Progesterone receptor (Homo sapiens) (UniProt P06401). Kind of assay: qHTS assay to identify small molecule antagonists of the progesterone receptor (PR) signaling pathway (AID 1346795; active means well fitted inhibition curve with a large enough effect in the signal ratio in the repeat runs, not every such curve was filed as active; the % refers to the signal ratio; further: potency means the concentration at half of the fitted maximal effect). Summed up: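 PR-UAS-bla HEK293T cells with beta-lactamase reporter under UAS control, in 2% charcoal-stripped FBS, treated with compounds plus 1 nM promegestone (R5020, final) for 16 hr at 37C. Read-out: FRET beta-lactamase substrate fluorescence after 2 hr at room temperature.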

In assay [19] the target is Androgen receptor (Homo sapiens) (UniProt P10275). Kind of assay: qHTS assay to identify small molecule agonists of the androgen receptor (AR) signaling pathway in the presence of an antagonist (AID 1259381; calls by dose curve; further: nearly all actives have a fitted effect of over 15% in size; further: potency means the concentration at half of the fitted maximal effect). A digest of the protocol: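 Luciferase read-out (ONE-Glo, 30min room temperature) in MDA-kb2 MMTV-reporter cells; agonist mode run in presence of AR antagonist nilutamide, 3.0uM final. Compounds tested as 15-point series, 16hr exposure at 37C, 0% CO2.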

Assay [20] has as its target Estrogen receptor beta (Homo sapiens) (UniProt Q92731). Nature of the assay: qHTS assay to identify small molecule antagonists of the estrogen receptor beta (ER-beta) signaling pathway (AID 1259378; active means well fitted inhibition curve with a large enough effect in the signal ratio in the repeat runs, not every such curve was filed as active; the % refers to the signal ratio). Summed up: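 ER-beta-UAS-bla HEK293T cells in 2% charcoal-stripped FBS medium treated with compound plus 1nM final 17-beta-estradiol for 16 hr at 37C. Beta-lactamase reporter read by FRET substrate fluorescence after 2 hours at room temperature.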
On the % scale 0 is the no-effect control and ±100 the full control effect.

Androgen receptor (Homo sapiens), sequence (P10275 whole entry, looked up): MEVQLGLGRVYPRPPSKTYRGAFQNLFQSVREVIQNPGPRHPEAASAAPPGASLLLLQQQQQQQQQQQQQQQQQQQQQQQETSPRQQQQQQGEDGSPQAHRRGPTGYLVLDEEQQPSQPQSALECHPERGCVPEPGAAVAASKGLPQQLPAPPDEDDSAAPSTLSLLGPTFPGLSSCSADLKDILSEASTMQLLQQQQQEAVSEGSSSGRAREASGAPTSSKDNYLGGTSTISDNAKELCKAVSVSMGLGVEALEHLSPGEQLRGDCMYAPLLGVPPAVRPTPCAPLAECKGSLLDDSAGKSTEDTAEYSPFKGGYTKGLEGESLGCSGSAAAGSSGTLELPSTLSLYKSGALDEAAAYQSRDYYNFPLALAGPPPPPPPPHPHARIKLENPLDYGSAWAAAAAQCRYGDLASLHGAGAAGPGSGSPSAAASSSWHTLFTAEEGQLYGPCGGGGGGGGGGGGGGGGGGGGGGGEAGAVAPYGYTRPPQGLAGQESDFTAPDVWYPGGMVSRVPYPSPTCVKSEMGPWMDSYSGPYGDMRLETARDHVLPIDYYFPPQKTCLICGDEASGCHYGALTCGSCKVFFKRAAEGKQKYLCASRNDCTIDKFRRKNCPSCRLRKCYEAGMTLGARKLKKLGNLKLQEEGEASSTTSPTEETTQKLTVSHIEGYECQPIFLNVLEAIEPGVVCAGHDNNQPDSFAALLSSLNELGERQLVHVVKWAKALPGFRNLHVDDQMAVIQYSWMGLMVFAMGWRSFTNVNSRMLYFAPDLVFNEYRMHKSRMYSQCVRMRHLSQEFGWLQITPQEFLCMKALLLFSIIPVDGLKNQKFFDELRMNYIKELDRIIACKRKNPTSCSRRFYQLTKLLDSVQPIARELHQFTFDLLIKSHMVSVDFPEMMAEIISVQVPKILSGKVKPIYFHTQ
Progesterone receptor (Homo sapiens), sequence (P06401 whole entry, looked up): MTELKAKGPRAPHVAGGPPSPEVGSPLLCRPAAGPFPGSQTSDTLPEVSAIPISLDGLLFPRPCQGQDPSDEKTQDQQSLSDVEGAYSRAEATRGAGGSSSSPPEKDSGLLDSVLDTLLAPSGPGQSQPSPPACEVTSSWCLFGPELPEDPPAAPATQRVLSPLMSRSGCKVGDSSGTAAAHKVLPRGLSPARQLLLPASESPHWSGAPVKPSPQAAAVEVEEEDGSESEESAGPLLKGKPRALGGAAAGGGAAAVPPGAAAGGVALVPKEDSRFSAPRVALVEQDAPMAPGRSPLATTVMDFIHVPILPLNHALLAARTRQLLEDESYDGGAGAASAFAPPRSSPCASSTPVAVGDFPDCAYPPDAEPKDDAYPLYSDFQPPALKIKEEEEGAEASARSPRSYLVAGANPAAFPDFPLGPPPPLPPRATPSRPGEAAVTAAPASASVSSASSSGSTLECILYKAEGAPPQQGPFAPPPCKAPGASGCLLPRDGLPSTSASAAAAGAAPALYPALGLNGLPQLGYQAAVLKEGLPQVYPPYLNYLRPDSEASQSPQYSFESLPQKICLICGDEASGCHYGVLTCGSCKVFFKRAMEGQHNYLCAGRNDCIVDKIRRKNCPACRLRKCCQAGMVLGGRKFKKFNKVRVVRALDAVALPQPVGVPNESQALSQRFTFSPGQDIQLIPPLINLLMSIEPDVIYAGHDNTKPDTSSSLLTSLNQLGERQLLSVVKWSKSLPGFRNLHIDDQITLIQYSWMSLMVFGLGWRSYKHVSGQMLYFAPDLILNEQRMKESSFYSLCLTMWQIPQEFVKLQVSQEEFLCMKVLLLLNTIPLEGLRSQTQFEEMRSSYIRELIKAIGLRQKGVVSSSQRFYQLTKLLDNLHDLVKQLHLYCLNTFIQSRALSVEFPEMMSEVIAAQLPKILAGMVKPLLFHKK
Thyrotropin receptor (Homo sapiens), sequence (P16473 whole entry, looked up): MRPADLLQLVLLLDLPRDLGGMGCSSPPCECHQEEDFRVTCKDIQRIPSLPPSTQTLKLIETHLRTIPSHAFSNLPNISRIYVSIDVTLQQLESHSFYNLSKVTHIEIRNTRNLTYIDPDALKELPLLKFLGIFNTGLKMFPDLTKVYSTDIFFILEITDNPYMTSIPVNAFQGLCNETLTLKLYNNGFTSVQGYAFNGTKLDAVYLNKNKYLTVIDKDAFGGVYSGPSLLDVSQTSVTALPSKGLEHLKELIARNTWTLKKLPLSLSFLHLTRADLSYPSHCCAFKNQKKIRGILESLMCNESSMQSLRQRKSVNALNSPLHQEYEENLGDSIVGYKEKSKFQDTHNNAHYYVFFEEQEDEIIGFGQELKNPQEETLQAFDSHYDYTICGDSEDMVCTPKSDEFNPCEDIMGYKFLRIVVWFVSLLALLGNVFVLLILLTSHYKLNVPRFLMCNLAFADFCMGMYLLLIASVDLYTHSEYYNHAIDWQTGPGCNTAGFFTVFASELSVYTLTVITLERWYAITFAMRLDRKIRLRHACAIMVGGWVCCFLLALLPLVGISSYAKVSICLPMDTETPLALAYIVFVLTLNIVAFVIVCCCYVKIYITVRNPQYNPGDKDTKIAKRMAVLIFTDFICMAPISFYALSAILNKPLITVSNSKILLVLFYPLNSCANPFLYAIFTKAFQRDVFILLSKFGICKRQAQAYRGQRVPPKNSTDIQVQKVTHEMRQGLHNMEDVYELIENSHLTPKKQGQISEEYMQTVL
Estrogen receptor beta (Homo sapiens), sequence (Q92731 whole entry, looked up): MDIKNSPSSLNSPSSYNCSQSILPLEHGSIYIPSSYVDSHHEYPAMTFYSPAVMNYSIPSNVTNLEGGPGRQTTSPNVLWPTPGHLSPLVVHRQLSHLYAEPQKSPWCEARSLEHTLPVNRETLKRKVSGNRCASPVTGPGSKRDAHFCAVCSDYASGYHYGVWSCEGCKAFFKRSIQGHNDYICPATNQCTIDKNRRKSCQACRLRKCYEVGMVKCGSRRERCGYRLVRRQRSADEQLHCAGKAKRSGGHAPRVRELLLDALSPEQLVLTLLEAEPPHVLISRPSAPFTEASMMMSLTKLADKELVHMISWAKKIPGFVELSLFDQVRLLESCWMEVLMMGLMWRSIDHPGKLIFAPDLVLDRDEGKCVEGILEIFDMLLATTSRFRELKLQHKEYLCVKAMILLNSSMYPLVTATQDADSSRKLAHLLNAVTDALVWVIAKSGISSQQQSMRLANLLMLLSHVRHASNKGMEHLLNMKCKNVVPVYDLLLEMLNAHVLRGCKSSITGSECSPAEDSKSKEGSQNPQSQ
Estrogen receptor (Homo sapiens), sequence (P03372 whole entry, looked up): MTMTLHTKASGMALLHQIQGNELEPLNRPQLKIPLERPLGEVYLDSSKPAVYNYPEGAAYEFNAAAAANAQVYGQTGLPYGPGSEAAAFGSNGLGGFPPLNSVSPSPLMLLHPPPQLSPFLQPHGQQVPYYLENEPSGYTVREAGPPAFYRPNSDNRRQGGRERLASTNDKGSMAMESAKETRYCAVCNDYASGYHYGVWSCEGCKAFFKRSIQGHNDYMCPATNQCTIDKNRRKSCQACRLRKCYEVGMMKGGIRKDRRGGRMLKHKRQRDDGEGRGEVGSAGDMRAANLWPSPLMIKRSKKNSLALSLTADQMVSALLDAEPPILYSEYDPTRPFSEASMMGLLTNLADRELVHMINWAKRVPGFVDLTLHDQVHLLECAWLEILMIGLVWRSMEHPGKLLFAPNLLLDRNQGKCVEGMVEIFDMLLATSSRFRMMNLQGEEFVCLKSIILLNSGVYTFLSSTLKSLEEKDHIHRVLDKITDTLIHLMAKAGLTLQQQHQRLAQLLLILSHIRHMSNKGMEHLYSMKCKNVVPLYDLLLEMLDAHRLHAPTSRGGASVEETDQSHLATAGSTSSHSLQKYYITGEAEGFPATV
Thyrotropin-releasing hormone receptor (Homo sapiens), sequence (P34981 whole entry, looked up): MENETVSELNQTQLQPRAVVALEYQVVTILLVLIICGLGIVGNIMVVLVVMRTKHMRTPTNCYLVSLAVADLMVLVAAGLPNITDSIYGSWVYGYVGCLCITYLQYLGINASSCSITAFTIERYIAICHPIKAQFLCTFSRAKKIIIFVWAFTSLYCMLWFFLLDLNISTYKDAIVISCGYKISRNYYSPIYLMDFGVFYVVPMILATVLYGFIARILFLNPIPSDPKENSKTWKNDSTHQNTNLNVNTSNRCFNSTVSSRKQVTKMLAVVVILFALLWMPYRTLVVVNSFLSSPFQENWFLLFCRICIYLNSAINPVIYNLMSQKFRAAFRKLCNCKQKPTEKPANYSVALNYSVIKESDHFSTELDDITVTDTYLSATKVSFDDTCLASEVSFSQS

Regarding `CC(C)(N)C#N`, the Potency entry in assay [1], in assay [2], in assay [3], in assay [8], in assay [9] and in assay [10] was “inactive” throughout. The Potency entry in assay [15] and in [16] was “inactive” throughout. Besides, the result in assay [4], in assay [5], in [6], in [7], in assay [11] and in [12] was inactive. Also, the compound was classed as inactive in assay [13] and in assay [14].
In the case of `O=C(CO)[C@@H](O)[C@H](O)[C@H](O)CO`, the Potency entry in [1], in assay [2], in [3], in assay [17], in [8] and in assay [18] was “inactive” throughout. For the same compound, the Potency result in assay [9], in assay [10], in assay [15] and in assay [16] was “inactive” throughout. In addition, the result in assay [4], in [5], in [7], in [11], in assay [12] and in assay [13] was inactive. Moreover, the outcome in assay [14] was inactive.
With `O=C(c1ccccc1O)c1ccccc1O`, the Potency entry in assay [1], in assay [2], in assay [3], in assay [19], in assay [8] and in assay [9] was “inactive” in each case. Also, the Potency entry in [10] and in assay [16] was “inactive” throughout. For the same compound, the outcome in assay [4], in assay [6], in assay [7], in [11], in assay [12] and in assay [13] was inactive. For the same compound, the Potency in assay [18] is 27 µM (active).
Regarding `CCOC(=O)c1cnc2c(cnn2CC)c1NN=C(C)C`, the Potency entry in assay [1], in assay [2], in assay [3], in assay [8], in assay [18] and in assay [9] was “inactive” each time. Further, the Potency entry in assay [10], in assay [15] and in assay [16] was “inactive” each time. Moreover, the outcome in assay [4], in assay [5], in [11], in assay [12], in assay [13] and in assay [14] was inactive.
Turning to `CC(C)(CCC(=O)O)C(=O)O`, the Potency entry in assay [1], in [2], in assay [3], in assay [17], in assay [8] and in assay [18] was “inactive” in each case. Also, the Potency entry in assay [9], in [10], in assay [15] and in assay [16] was “inactive” throughout. For the same compound, the result in assay [4], in assay [5], in [11], in [12], in assay [13] and in assay [14] was inactive.
Regarding `O=C1c2ccccc2C(=O)c2cc(O)ccc21`, in assay [1], the Potency is 5.45 µM (active). Further, the Potency entry in assay [3], in [8] and in [18] was “inactive” each time. In addition, the call in [4], in [6], in assay [11], in assay [12] and in [13] was inactive.
On to `CC1=CCC(O)(C(C)C)CC1` (stereo unspecified), for which the Potency result in [20], in [2], in assay [3], in assay [17], in assay [8] and in [9] was “inactive” throughout. The Potency entry in assay [10], in assay [15] and in [16] was “inactive” throughout. The compound was called inactive in assay [4], in [5], in assay [6], in assay [7], in assay [11] and in [13]. Besides, the call in [14] was inactive.
On to `CC(=O)N[C@H]1[C@H]([C@H](O)[C@H](O)CO)OC(C(=O)O)=C[C@@H]1N=C(N)N`, for which the Potency entry in assay [2], in assay [3], in assay [19], in assay [17], in assay [8] and in [18] was “inactive” throughout. Also, the Potency entry in assay [9], in assay [10], in assay [15] and in [16] was “inactive” throughout. The compound was called inactive in [4], in assay [5], in [6], in assay [7], in assay [11] and in [13]. The compound was called inactive in assay [14].
With `C[C@@H]1C[C@H]2[C@@H]3C[C@H](F)C4=CC(=O)C(Cl)=C[C@]4(C)[C@@]3(F)[C@@H](O)C[C@]2(C)[C@@]1(O)C(=O)CO`, the Potency entry in assay [2], in [3], in assay [15] and in [16] was “inactive” each time. Also, in assay [19], the Potency is 0.0047 µM (active). Moreover, the result in [4], in [5], in [7], in assay [11], in assay [13] and in [14] was inactive.
As to `CC(CC=O)CC(C)(C)C` (stereo unspecified), the Potency result in assay [1], in assay [2], in [8], in [18], in [9] and in assay [10] was “inactive” each time. Further, the Potency result in assay [15] and in assay [16] was “inactive” throughout. Also, the compound was classed as inactive in assay [4], in assay [5], in assay [6], in assay [7], in assay [11] and in [12]. Further, the compound was classed as inactive in assay [13] and in [14].
Consider `CN1CCN(c2cc3c(nn2)Oc2ccccc2N3C)CC1`, for which the activation was 7.81% [at 19 µM] in assay [1], 0.134% [at 19 µM] in [8] and 3.68% [at 15.8 µM] in assay [13]. Also, the activity change, negative = cytotoxicity is 0.723% [at 19 µM] in [2]; 2.64% [at 19 µM] in assay [3]; -0.299% [at 19 µM] in assay [4]; -18% [at 18.9 µM] in assay [9]; -4.66% [at 19 µM] in assay [10]; 19.9% [at 15.8 µM] in [12]. Further, the activity change, negative = cytotoxicity in [16] was 8.08% [at 19 µM]. The cAMP activity change in assay [6] is -3.2% [at 18.9 µM]. The activity change, negative = inhibition in assay [18] was 15.6% [at 18.9 µM]. In addition, the viability change, negative = cytotoxic in assay [11] was 1.43% [at 15.8 µM].
